Unmarked numbers belong to inactive results. For some assays here: Results with a measured potency or affinity are listed apart. Activity calls are given as the source filed them. Unless noted, no rule for the calls is given here.
What was measured:
[1] = antimalarial activity against Dd2 strain (AID 2302;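 active = growth inhibition above 50% at the single 2 µM test dose, taken to imply half-maximal potency below 2 µM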;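 also: 0% = DMSO untreated growth and 100% = chloroquine plus artemisinin killed control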); settings: P. falciparum Dd2 in RBCs, LDH growth readout, 72 h; at 2 µM; stronger effect = higher value
[2] = human hepatoma cell viability loss – ATP luminescence, cytotoxicity control for P. falciparum antimalarial project, primary screen (AID 2303;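 active = inhibition above 50%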;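 also: 0% = DMSO wells and 100% = digitonin-killed cells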); settings: HepG2 viability, 24-48 h, at 10 µM, stronger effect = higher value
[3] = target: L-lactate dehydrogenase (Plasmodium falciparum (isolate CDC / Honduras)) (UniProt Q27743); assay: PfLDH activity inhibition – cell lysate, 3D7 strain, counter-screen for P. falciparum growth inhibition project (AID 2304);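 also: 0% = vehicle and 100% = reference inhibitor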; settings: P. falciparum 3D7 crude extract, LDH APAD/NBT absorbance; at 2 µM; stronger effect = higher value
L-lactate dehydrogenase (Plasmodium falciparum (isolate CDC / Honduras)), sequence (Q27743 whole entry, looked up): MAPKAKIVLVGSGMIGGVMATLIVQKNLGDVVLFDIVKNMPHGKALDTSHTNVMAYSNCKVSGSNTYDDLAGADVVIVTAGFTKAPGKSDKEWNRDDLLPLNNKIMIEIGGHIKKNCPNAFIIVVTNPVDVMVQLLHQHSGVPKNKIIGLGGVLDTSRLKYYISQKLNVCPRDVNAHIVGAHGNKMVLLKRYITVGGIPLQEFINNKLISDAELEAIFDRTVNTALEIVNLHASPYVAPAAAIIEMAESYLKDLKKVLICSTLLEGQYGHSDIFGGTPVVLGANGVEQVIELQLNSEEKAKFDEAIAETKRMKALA

[4] = inhibition of 3D7 malaria parasite growth – strain 3D7 (AID 2306);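 also: 0% = DMSO wells and 100% = chloroquine plus artemisinin control wells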; settings: P. falciparum 3D7 erythrocytic growth, LDH absorbance, 72 h; at 2 µM; stronger effect = higher value
[5] = target: Calcium-dependent protein kinase 1 (Plasmodium falciparum (isolate 3D7)) (UniProt P62344); assay: PfCDPK1 kinase inhibitors, biochemical, TCAMS library (AID 1159585; cut-off not given, nearly all actives have IC50 up to about 0.98 µM;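 also: inhibitors leave more ATP so luminescence rises with inhibition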); settings: recombinant PfCDPK1, Kinase-Glo ATP depletion luminescence
Calcium-dependent protein kinase 1 (Plasmodium falciparum (isolate 3D7)), sequence (P62344 whole entry, looked up): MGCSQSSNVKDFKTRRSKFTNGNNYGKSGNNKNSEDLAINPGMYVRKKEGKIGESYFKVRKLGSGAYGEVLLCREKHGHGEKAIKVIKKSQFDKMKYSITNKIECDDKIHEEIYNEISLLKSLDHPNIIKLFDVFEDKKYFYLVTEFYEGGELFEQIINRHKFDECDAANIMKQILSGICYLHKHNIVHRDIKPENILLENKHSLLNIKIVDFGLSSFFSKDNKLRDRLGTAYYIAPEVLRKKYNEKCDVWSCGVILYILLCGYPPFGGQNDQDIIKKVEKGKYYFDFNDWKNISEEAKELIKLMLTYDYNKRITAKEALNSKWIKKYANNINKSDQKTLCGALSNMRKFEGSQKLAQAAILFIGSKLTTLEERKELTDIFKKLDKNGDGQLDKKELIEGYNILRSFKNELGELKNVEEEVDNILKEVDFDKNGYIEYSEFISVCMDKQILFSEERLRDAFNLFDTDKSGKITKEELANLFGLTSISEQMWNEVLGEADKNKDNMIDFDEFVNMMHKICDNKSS

[6] = target: Plasmodium falciparum protein kinase 6 (PK6, PF3D7_1337100) (UniProt Q8IDW1); assay: PfPK6 kinase inhibitors, biochemical, TCAMS library (AID 1159586); settings: recombinant PfPK6, Kinase-Glo ATP depletion luminescence
Plasmodium falciparum protein kinase 6 (PK6, PF3D7_1337100), sequence (Q8IDW1 1-305): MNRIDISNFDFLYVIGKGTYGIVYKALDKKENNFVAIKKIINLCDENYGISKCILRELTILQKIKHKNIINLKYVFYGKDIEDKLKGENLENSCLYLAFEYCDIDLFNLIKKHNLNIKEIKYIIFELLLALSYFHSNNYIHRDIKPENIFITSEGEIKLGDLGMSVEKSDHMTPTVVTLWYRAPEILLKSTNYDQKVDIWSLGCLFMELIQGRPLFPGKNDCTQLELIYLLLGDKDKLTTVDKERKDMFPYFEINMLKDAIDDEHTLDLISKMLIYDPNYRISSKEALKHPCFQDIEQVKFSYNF

[7] = target: Protein kinase 7 (PK7), Plasmodium falciparum 3D7 (PF3D7_0213400) (UniProt Q7YTF7); assay: inhibition of Plasmodium PK7 catalytic activity – biochemical, TCAMS antimalarial set, Kinase-Glo luminescence (AID 1159587); settings: recombinant PfPK7, Kinase-Glo ATP depletion luminescence
Protein kinase 7 (PK7), Plasmodium falciparum 3D7 (PF3D7_0213400), sequence (Q7YTF7 1-343): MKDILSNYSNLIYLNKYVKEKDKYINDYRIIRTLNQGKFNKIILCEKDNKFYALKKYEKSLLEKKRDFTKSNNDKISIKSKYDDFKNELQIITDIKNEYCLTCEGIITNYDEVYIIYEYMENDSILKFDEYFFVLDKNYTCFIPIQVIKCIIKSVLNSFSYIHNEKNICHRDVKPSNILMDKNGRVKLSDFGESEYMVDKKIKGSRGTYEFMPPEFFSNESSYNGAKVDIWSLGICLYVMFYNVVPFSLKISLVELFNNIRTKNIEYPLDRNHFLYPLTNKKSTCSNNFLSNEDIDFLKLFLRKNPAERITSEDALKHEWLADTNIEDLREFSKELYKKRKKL

[8] = target: Calcium-dependent protein kinase 4 (Plasmodium falciparum (isolate 3D7)) (UniProt Q8IBS5); assay: PfCDPK4 kinase inhibitors, biochemical, TCAMS library (AID 1159588; cut-off not given, nearly all actives have IC50 up to about 0.91 µM); settings: recombinant PfCDPK4, Kinase-Glo ATP depletion luminescence
Calcium-dependent protein kinase 4 (Plasmodium falciparum (isolate 3D7)), sequence (Q8IBS5 whole entry, looked up): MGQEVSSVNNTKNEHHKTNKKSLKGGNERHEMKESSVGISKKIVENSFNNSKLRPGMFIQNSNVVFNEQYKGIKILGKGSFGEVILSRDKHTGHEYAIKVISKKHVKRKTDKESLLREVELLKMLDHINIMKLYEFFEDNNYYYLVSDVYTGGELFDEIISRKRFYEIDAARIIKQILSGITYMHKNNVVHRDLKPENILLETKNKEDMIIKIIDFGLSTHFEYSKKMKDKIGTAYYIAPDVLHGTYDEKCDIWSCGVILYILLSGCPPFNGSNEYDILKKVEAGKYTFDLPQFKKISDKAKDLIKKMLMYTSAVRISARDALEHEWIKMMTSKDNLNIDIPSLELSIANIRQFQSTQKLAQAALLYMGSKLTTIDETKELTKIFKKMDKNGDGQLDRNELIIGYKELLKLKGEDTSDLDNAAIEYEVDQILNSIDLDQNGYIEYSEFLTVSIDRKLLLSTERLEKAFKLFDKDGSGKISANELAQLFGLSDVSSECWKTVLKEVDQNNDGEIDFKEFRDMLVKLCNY

For `O=C(CCC1CCCCC1)NCCNc1cccc2ccccc12`, the growth inhibition [1] was 57% (active), the inhibition [2] was 7% and the inhibition [3] was -1%. For the same molecule, the growth inhibition [4] was 90% (active), the outcome [5] was “inactive” and the outcome [6] was “inactive”. For the same molecule, the outcome [7] was “inactive” and the outcome [8] was “inactive”.

For `O=C(Nc1cccnc1)c1ccc(-c2cc3ccncc3cc2OC2CCNCC2)s1`, the growth inhibition [1] was 12%, the inhibition [2] was -5% and the inhibition [3] was 1%. For the same molecule, the growth inhibition [4] was 97% (active), the outcome [5] was “inactive” and the outcome [6] was “inactive”. For the same molecule, the outcome [7] was “inactive” and the outcome [8] was “inactive”.

With `CN1CCC(NCc2ccc(-c3cccc(S(=O)(=O)NCc4ccccc4)c3)cc2)CC1` the growth inhibition [1] was 94% (active), the inhibition [2] was 72% (active) and the inhibition [3] was -3%. For the same molecule, the growth inhibition [4] was 101% (active), the outcome [5] was “inactive” and the outcome [6] was “inactive”. For the same molecule, the outcome [7] was “inactive” and the outcome [8] was “inactive”.

In the case of `O[C@@H](c1ccccc1)[C@@H]1CN(CCC2C[C@@H]3CC[C@H]2C3)CC[C@@]1(O)c1ccccc1` (some centres not stated), the growth inhibition [1] is reported as 99% (active), the inhibition [2] is reported as -1% and the inhibition [3] is reported as -2%. For the same molecule, the growth inhibition [4] was 97% (active), the outcome [5] was “inactive” and the outcome [6] was “inactive”. For the same molecule, the outcome [7] was “inactive” and the outcome [8] was “inactive”.

`FC(F)(F)c1ccc2nccc(NN=CC=Cc3ccccc3)c2c1` showed a growth inhibition [1] of 9%, an inhibition [2] of -4% and an inhibition [3] of -1%. For the same molecule, the growth inhibition [4] was 82% (active), the outcome [5] was “inactive” and the outcome [6] was “inactive”. For the same molecule, the outcome [7] was “inactive” and the outcome [8] was “inactive”.

With `Cc1cccc2[nH]c(-c3cccc(-c4ccc(NC(=O)c5cnn6cccnc56)cc4)c3)nc12` the growth inhibition [1] was 73% (active), the inhibition [2] was 99% (active) and the inhibition [3] was -1%. The growth inhibition [4] was 101% (active), the outcome [5] was “inactive” and the outcome [6] was “inactive”. The outcome [7] was “inactive” and the outcome [8] was “inactive”.

Molecule `NC1=NC2(CCCC2)C(c2ccc(Cl)c(Cl)c2)C(N)=N1` (configuration not stated) has a growth inhibition [1] of 3%, an inhibition [2] of 7% and an inhibition [3] of -1%. For the same molecule, the growth inhibition [4] was 92% (active), the outcome [5] was “inactive” and the outcome [6] was “inactive”. The outcome [7] was “inactive” and the outcome [8] was “inactive”.

With `COc1ccc(CNC2CCN(C)CC2)cc1-c1ccc(S(=O)(=O)NCc2ccccc2)s1` the growth inhibition [1] was 101% (active), the inhibition [2] was 62% (active) and the inhibition [3] was 0%. The growth inhibition [4] was 101% (active), the outcome [5] was “inactive” and the outcome [6] was “inactive”. For the same molecule, the outcome [7] was “inactive” and the outcome [8] was “inactive”.

In the case of `CC(C)NCc1cc(Nc2ccnc3cc(Cl)ccc23)ccc1O`, the growth inhibition [1] is reported as 100% (active), the inhibition [2] is reported as 27% and the inhibition [3] is reported as 6%. For the same molecule, the growth inhibition [4] was 102% (active), the outcome [5] was “inactive” and the outcome [6] was “inactive”. The outcome [7] was “inactive” and the outcome [8] was “inactive”.

Molecule `CCOC(=O)c1ccc(NC(=O)NC2CCN(CCCCCNC(=O)/C=C/c3ccc(Cl)c(Cl)c3)C2)cc1` (configuration not stated) has a growth inhibition [1] of 0%, an inhibition [2] of 23% and an inhibition [3] of -3%. For the same molecule, the growth inhibition [4] was 98% (active), the outcome [5] was “inactive” and the outcome [6] was “inactive”. The outcome [7] was “inactive” and the outcome [8] was “inactive”.

In the case of `CC(C)Cn1ncc2c3c(N)nc(N)nc3ccc21`, the growth inhibition [1] is reported as 73% (active), the inhibition [2] is reported as 63% (active) and the inhibition [3] is reported as 1%. For the same molecule, the growth inhibition [4] was 94% (active), the outcome [5] was “inactive” and the outcome [6] was “inactive”. For the same molecule, the outcome [7] was “inactive” and the outcome [8] was “inactive”.

With `CCCCCCCN1CC[C@@H](CCCc2ccnc3ccc(OCC4CCCNC4)cc23)[C@@H](CC)C1` (some centres not stated) the growth inhibition [1] was 100% (active), the inhibition [2] was 99% (active) and the inhibition [3] was -1%. For the same molecule, the growth inhibition [4] was 98% (active), the outcome [5] was “inactive” and the outcome [6] was “inactive”. For the same molecule, the outcome [7] was “inactive” and the outcome [8] was “inactive”.

For `Cc1ccccc1C1CCN(C2CCC(NC(=O)/C=C/c3cc(F)ccc3C(F)(F)F)CC2)CC1` (configuration not stated), the growth inhibition [1] was 25%, the inhibition [2] was 90% (active) and the inhibition [3] was 2%. The growth inhibition [4] was 98% (active), the outcome [5] was “inactive” and the outcome [6] was “inactive”. For the same molecule, the outcome [7] was “inactive” and the outcome [8] was “inactive”.

With `CC(Cc1ccc(OCCN2CCN(c3cccc(Cl)c3)CC2)cc1)NCC(O)c1cccc(C(F)(F)F)c1` (configuration not stated) the growth inhibition [1] was 98% (active), the inhibition [2] was 100% (active) and the inhibition [3] was -1%. The growth inhibition [4] was 99% (active), the outcome [5] was “inactive” and the outcome [6] was “inactive”. For the same molecule, the outcome [7] was “inactive” and the outcome [8] was “inactive”.

`Cc1cc(N[C@@H](CC(C)C)C(=O)NC2CCCC2)nc(NCCc2ccc(F)cc2)n1` gave a growth inhibition [1] of 47%, an inhibition [2] of 15% and an inhibition [3] of -2%. For the same molecule, the growth inhibition [4] was 100% (active), the outcome [5] was “inactive” and the outcome [6] was “inactive”. The outcome [7] was “inactive” and the outcome [8] was “inactive”.

In the case of `CO/C(=C\C=C\c1cc2cc(Cl)c(Cl)cc2[nH]1)C(=O)NCCCN(C)CCN(C)c1ccccc1`, the growth inhibition [1] is reported as 59% (active), the inhibition [2] is reported as 38% and the inhibition [3] is reported as 0%. The growth inhibition [4] was 96% (active), the outcome [5] was “inactive” and the outcome [6] was “inactive”. The outcome [7] was “inactive” and the outcome [8] was “inactive”.

With `O=C(Nc1ccccc1)Nc1ccc(-n2ccc(C(F)(F)F)n2)cc1` the growth inhibition [1] was 85% (active), the inhibition [2] was 15% and the inhibition [3] was -5%. For the same molecule, the growth inhibition [4] was 95% (active), the outcome [5] was “inactive” and the outcome [6] was “inactive”. The outcome [7] was “inactive” and the outcome [8] was “inactive”.

With `Cc1nnc2c(NC(=O)NC3CCCC3)cc3ccc(-c4cccc(CN(C)C)c4)cc3n12` the growth inhibition [1] was 25%, the inhibition [2] was 42% and the inhibition [3] was 3%. The growth inhibition [4] was 90% (active), the outcome [5] was “inactive” and the outcome [6] was “inactive”. The outcome [7] was “inactive” and the outcome [8] was “inactive”.

For `N=C(N)c1ccc2nc(SCc3ccccc3)[nH]c2c1`, the growth inhibition [1] was 100% (active), the inhibition [2] was -1% and the inhibition [3] was 1%. For the same molecule, the growth inhibition [4] was 97% (active), the outcome [5] was “inactive” and the outcome [6] was “inactive”. For the same molecule, the outcome [7] was “inactive” and the outcome [8] was “inactive”.
